Screening data: PubChem, several laboratories
EBV gp42 inh – blocks Epstein-Barr virus glycoprotein 42 binding | Q1HVG2 | Fluorescence polarization binding assay, mP read-out | inhibition, % (tested at 21.74 µM) | 0.42% of 220,000 active | AID 1085; in the data active = inhibition above about 50%
GLD-1 RNA inh – GLD-1-TGE RNA interaction inhibition (C. elegans). Q17339. purified GLD-1 + fluorescein TGE RNA, fluorescence polarization. inhibition, % at 5.96 µM. 0.44% of 320,000 active;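 active = percent inhibition above a per-plate cutoff, the plate mean of test compounds plus 3 SD, cut at about 30% in these data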;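 note: 0% = DMSO wells with GLD-1 and probe and 100% = wells lacking GLD-1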
MEX-5 binding – C. elegans MEX-5 TCR-2 RNA binding activity; Q9XUB2; MEX-5/FITC-TCR2 RNA binding, fluorescence polarization; active compounds read low; activity score (negative = inhibition of binding), % at 10 µM; 0.38% of 300,000 active; AID 1832;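 active = inhibition past about -25% in most replicates, and total fluorescence under double the plate's negative control median, limit read from the data; inconclusive = replicates evenly split on the limit, or fluorescence at least double controls; inactive = too little inhibition in most replicates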;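 note: 0% = DMSO and -100% = 5 µM competing unlabeled TCR2 RNA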
eLon inh – inhibitors of E. coli Lon protease; 0.42% of 360,000 active; AID 602123; purified E. coli Lon protease, fluorescence polarization; inhibition, % at 7.94 µM; in the data active = inhibition above about 13%, passing the limit was not always enough;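 note: 0% = enzyme with probe and DMSO and 100% = no enzyme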
BCLXL inh – Bcl-xL (human) inhibition. Q07817. GST-Bcl-xL / FITC-Bim BH3 peptide fluorescence polarization. inhibition, % at 10.9 µM. 0.7% of 320,000 active. AID 2129;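 active = inhibition above the mean of all tested compounds plus 3 SD, cutoff set per campaign, cut at about 30% in these data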;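 note: 0% = DMSO wells and 100% = unlabeled Bim-BH3 peptide competitor; inhibitors lower millipolarization by displacing the labeled peptide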
Target sequence (Q07817 whole entry, looked up): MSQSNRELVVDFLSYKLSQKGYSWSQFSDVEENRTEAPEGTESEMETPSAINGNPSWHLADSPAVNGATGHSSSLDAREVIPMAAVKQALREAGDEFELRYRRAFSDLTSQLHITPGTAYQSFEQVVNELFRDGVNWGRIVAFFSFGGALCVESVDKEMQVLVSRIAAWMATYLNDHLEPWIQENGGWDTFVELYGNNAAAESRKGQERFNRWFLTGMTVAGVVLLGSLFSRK
MCL1-BIM inh – disrupts human MCL1 binding to BIM-BH3 peptide; Q07820; GST-MCL1 / FITC-Bim-BH3 fluorescence polarization; inhibition, % at 10.9 µM; 0.68% of 320,000 active;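 active = inhibition above the mean inhibition of all tested compounds plus 3 SD, set per campaign, cut at about 40% in these data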;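 note: 0% = DMSO wells and 100% = unlabeled Bim-BH3 peptide control; higher means more loss of mP so more displacement of Bim peptide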
Target sequence (Q07820 whole entry, looked up): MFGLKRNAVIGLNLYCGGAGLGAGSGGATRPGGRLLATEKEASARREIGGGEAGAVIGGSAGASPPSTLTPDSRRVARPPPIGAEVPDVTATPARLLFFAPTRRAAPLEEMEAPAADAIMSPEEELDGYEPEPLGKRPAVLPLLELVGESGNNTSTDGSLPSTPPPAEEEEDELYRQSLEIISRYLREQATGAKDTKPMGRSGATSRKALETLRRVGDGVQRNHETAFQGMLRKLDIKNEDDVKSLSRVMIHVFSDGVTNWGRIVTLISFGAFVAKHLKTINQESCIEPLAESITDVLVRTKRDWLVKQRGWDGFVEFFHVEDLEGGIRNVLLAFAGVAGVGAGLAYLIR
Bcl-xL conf – counter-screen for MCL1 inhibitors: confirmation of human Bcl-xL inhibitors | inhibition, % at 10.9 µM | 54% of 1,700 active | GST-Bcl-xL / FITC-Bim BH3 peptide FP binding | shares compounds with MCL1-BIM inh | AID 2166;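 active = inhibition above a cutoff equal to the mean inhibition of all tested compounds plus 3 SD, cut at about 30% in these data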;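 note: 0% = DMSO wells and 100% = unlabeled Bim BH3 control peptide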
MCL1 inh confirm – MCL1-BIM-BH3 interaction inhibition, confirmation; shares compounds with MCL1-BIM inh; GST-MCL1 / FITC-Bim-BH3 fluorescence polarization; AID 2168; inhibition, % at 10.9 µM; 61% of 1,700 active;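 active = inhibition above the average of all tested compounds plus 3 SD, cut at about 40% in these data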;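 note: 0% = DMSO wells and 100% = unlabeled Bim-BH3 control peptide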
* marks the source's active call; other numbers are inactive results; ? = inconclusive; nt = no result shown; + = active, no number; ! = a repeat was not active. In the library only some 1.5% were active in any assay of this set; here they are far more common.

SMILES	EBV gp42 inh	GLD-1 RNA inh	MEX-5 binding	eLon inh	BCLXL inh	MCL1-BIM inh	Bcl-xL conf	MCL1 inh confirm
CC(=O)OC1N=C(c2ccccc2Cl)c2cc(Br)ccc2NC1=O (centres undefined)	-12	-1	1	0	-3	5	nt	nt
Cc1ccc(OC(=O)N(C)C[C@H]2OCc3cnnn3CCCC(=O)N([C@@H](C)CO)C[C@H]2C)cc1	nt	nt	nt	1	nt	nt	nt	nt
COCCCNC(=O)Cn1cc(/C=C2\C(=O)NC(=O)N(c3ccccc3F)C2=O)c2ccccc21	nt	-22	?	-190	2	100*	117*	133*
O=c1[nH]c2ccccc2n1CCCN1CCC(n2c(=O)[nH]c3cc(Cl)ccc32)CC1	-7	29	1	-7	37*	54*	10	6
C=CCCC1(C(C)C)C(=O)NC(=S)NC1=O	nt	nt	nt	-16	nt	nt	nt	nt
O=C1NC(=O)N(c2ccccc2F)C(=O)/C1=C/c1ccc(Sc2nc3ccccc3[nH]2)o1	-67	1	nt	-49	54*	59*	41*	66*
CCC(=NCCCn1ccnc1)c1c(O)n(Cc2ccccc2)c(=O)[nH]c1=O	-6	9	1	-1	4	1	nt	nt
NC(Cc1cc(O)c(O)cc1O)C(=O)O (centres undefined)	nt	13	nt	nt	67*	95*	55*	96*
C[C@@H]1CN([C@H](C)CO)C(=O)CCCn2nncc2CO[C@H]1CN(C)C(=O)Oc1cccc2ccccc12	nt	nt	nt	-10	nt	nt	nt	nt
CCOc1cccc(OCC)c2c(C)[n+](CC3CCCO3)c(C)c1-2 (centres undefined)	9	32*	-2	30	53*	62*	17	17
O=C1NC(=O)N(c2cccc(Cl)c2)C(=O)/C1=C\c1ccc(Sc2nc3ccccc3[nH]2)o1	-21	20	3	-26	91*	181*	25	41*
COc1ccc(OC(=O)N(C)C[C@@H]2OCc3cnnn3CCCC(=O)N([C@@H](C)CO)C[C@@H]2C)cc1	nt	nt	nt	-5	nt	nt	nt	nt
CC[N+](CC)(CC)CC	6	3	0	0	11	50*	13	2
Cc1sc2ncnc(N3CCC(C(=O)Nc4ccc(C#N)c(Cl)c4)CC3)c2c1C	nt	-6	5	0	-18	-25	nt	nt
CC(=O)c1ccc2c(c1)C1C(Cl)C(Sc3ccccc3[N+](=O)[O-])CC1C(C(=O)O)N2 (centres undefined)	26	8	nt	22*	28	64*	19	38
Cc1cc(/C=C2\C(=O)NC(=O)N(Cc3ccccc3)C2=O)c(C)n1C1CC1	27	0	-58*	-23	-2	67*	19	17
O=C1NC(=S)NC(=O)C1=Cc1ccc2c(c1)CCN2CCCCl	71*	4	-1	-11	29	74*	-11	-15
FCCN(CCF)c1cccc(Cl)c1	-17	1	-2	nt	3	4	nt	nt
CC(C)CN(C(=O)CN1CC=C(c2ccccc2)CC1)c1c(N)n(CC(C)C)c(=O)[nH]c1=O	-6	-5	-5	-10	2	0	nt	nt
Oc1c(Cl)c(Cl)c(Cl)c(Cl)c1Cl	nt	2	-2	7	2	53*	11	38
O=[N+]([O-])c1cccc(O)c1	nt	3	nt	5	4	0	nt	nt
CN1CCC2(CC1)C(C#N)=C(N)NC(S)=C2C#N	-2	-78	-43*!	-78	42*	118*!	90*	104*
Cc1ccc(/C=C2\C(=O)NC(=S)N(c3ccccc3F)C2=O)s1	-23	1	nt	-58	11	26	nt	nt
O=[N+]([O-])c1cc(S(=O)(=O)c2ccc(O)c([N+](=O)[O-])c2)ccc1O	-3	-3	-36*	-7	15	47*	24	72*
CC(C)[C@@]1(NC(=O)[C@@H]2C[C@@H]3c4cccc5[nH]cc(c45)C[C@H]3N(C)C2)O[C@@]2(O)[C@@H]3CCCN3C(=O)[C@H](Cc3ccccc3)N2C1=O	12	9	1	-15	16	7	nt	nt
SMILES	EBV gp42 inh	GLD-1 RNA inh	MEX-5 binding	eLon inh	BCLXL inh	MCL1-BIM inh	Bcl-xL conf	MCL1 inh confirm
Cc1ccc(-c2nc3ccccc3c(=O)n2-c2cccc(O)c2)cc1	13	6	-5	6	31*	24	nt	nt
CCn1cc(C=C2C(=O)NC(=O)NC2=O)c2ccccc21	nt	-14	-46*	-25	136*	148*	112*	123*
CC(=O)[C@@]1(O)CCC2C3CC=C4C[C@@H](O)CC[C@]4(C)C3CC[C@@]21C (some centres undefined)	nt	-1	nt	9	nt	nt	nt	nt
O=C1NC(=O)N(c2ccccc2)C(=O)/C1=C/c1ccc(Sc2ccccc2)o1	-59	-6	1	-33	8	15	nt	nt
O=c1[nH]c(=S)[nH]c(O)c1/C=C1/C=c2ccccc2=N1	nt	-16	0	-19	68*	92*	135*	170*
CCOc1cc(C=C2C(=O)NC(=S)NC2=O)ccc1O	nt	nt	nt	-10	nt	nt	nt	nt
NCCc1cc(O)c(O)cc1O	nt	nt	nt	2	nt	nt	nt	nt
CN1C2CNC(=O)CC1C1CCC2C1 (centres undefined)	nt	nt	nt	-6	nt	nt	nt	nt
CCCCN1C(=O)C(C2c3ccccc3C(=O)N2Cc2ccccc2)C(=O)NC1=S (centres undefined)	-17	5	-1	9	6	7	nt	nt
O=C1NC(=O)N(Cc2ccco2)C(=O)/C1=C/c1ccc(-c2cccc([N+](=O)[O-])c2)o1	91*	-4	-2	-13	17	43*	24	62*
O=c1[nH]c(=O)n(-c2cccc(F)c2)c(O)c1/C=C1\C=Nc2ccccc21	nt	-19	?	-124	160*	199*	154*	177*
CC(C)[C@H]1C(=O)N2CCC[C@H]2[C@]2(O)O[C@](NC(=O)[C@@H]3C=C4c5cccc6[nH]cc(c56)C[C@H]4N(C)C3)(C(C)C)C(=O)N12	112*	129*	nt	64*	153*	+	106*	128*
CCN(CC)CC(=O)Nc1ccc(Cl)cc1C(=O)c1ccccc1	-12	-2	0	-5	2	7	nt	nt
CN(CC=CCN(C)P(=S)(N1CC1)N1CC1)P(=S)(N1CC1)N1CC1	nt	nt	nt	-7	nt	nt	nt	nt
COc1ccc(-c2ccc3c(c2)CNCc2cnnn2-3)cc1	nt	nt	nt	-3	nt	nt	nt	nt
O=C(O)c1cccc2c1NC(C(=O)O)C1CC(Sc3ccccc3[N+](=O)[O-])C(Cl)C21 (centres undefined)	15	14	nt	15	62*	100*	50*	106*
C=CCN1CCc2cccc3c2[C@H]1Cc1ccc(O)c(O)c1-3	nt	1	-4	-7	23	43*	33*	67*
